# Reference: PubChem BioAssay (Tox21)
# Records with an inconclusive call do not appear. Entries that show only a call come without a potency. Calls of active or inactive are those of the source. Unless noted, calls follow the shape of the dose curve; as a rule, active = well fitted curve in the direction sought with a large enough effect in the repeat runs; inconclusive = weak or mixed curves; inactive = no such curve, though single readings can be large; an effect the other way counts as inactive or inconclusive.
# Tests used:
# [1] = qHTS assay to identify small molecule agonists of the NFkB signaling pathway (AID 1159509; active = well fitted curve in the direction sought with a large enough effect in the signal ratio in the repeat runs, not every such curve was filed as active; the % refers to the signal ratio; also: series mostly up to about 61 µM)
# Summary of the method: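 ME-180 NFkB-bla, 2,000 cells/well, overnight plating; cpd pinned in DMSO, 5 h 37 C; B/G FRET substrate 1.5 h RT; ex 405, em 460/530 nm.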
# [2] = qHTS assay to identify small molecule agonists of the NFkB signaling pathway - cell viability counter screen (AID 1159515; calls by dose curve; also: series mostly up to about 61 µM; nearly all actives have a fitted effect of over 55% in size)
# Summary of the method: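 5 hr compound treatment of NFkB-bla ME-180 cells (2,000/well, seeded overnight beforehand), followed by reporter substrate for 1.5 hr. CellTiter-Glo added afterward; luminescence after 30 min RT.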
# [3] = qHTS assay to identify small molecule agonists of the endoplasmic reticulum stress response signaling pathway (AID 1159516; active = well fitted activation curve with a large enough effect in the signal ratio in the repeat runs, not every such curve was filed as active; the % refers to the signal ratio)
# Summary of the method: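 Reporter HeLa cells (ESRE-beta-lactamase) underwent 5 hr compound incubation at 37 C and 5% CO2 in quantitative HTS format. Detection followed 2 hr of FRET substrate loading at room temperature.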
# [4] = qHTS assay to identify small molecule agonists of the endoplasmic reticulum stress response signaling pathway - cell viability counter screen (AID 1159517; calls by dose curve;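 also: HeLa cells carrying an ER stress response element beta-lactamase reporter; series mostly up to about 61 µM; nearly all actives have a fitted effect of over 50% in size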)
# Summary of the method: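 HeLa cells carrying an ESRE-driven beta-lactamase reporter receive compound for 5 hr at 37 C. Cell viability is then gauged with CellTiter-Glo by luminescence, 30 min at room temperature.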
# [5] = qHTS assay to identify small molecule antagonists of the retinoid-related orphan receptor gamma (ROR-gamma) signaling pathway - cell viability counter screen (AID 1159520); also: nearly all actives have a fitted effect of over 50% in size; also: potency is read from the fitted curve at half-maximal effect
# Summary of the method: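 Cytotoxicity was read from cellular ATP (CellTiter-Glo luminescence) after 16 hr at 37 C with 1 uM doxycycline induction. The inducer was added 2 hr after compound transfer to Tet-on ROR gamma CHO cells.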
# [6] = molecular target: Nuclear receptor ROR-gamma (Homo sapiens) (UniProt P51449); experiment: qHTS assay to identify small molecule antagonists of the retinoid-related orphan receptor gamma (ROR-gamma) signaling pathway (AID 1159521; also: nearly all actives have a fitted effect of over 50% in size; also: potency is read from the fitted curve at half-maximal effect)
# Summary of the method: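 Decreased RORE-driven luciferase luminescence indicates antagonism. Tet-on RORγ CHO cells received compound, then 1 uM final doxycycline 2 h later; signal read after 16 h incubation.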
# [7] = qHTS assay to identify small molecule agonists of the AP-1 signaling pathway - cell viability counter screen (AID 1159525; calls by dose curve; also: nearly all actives have a fitted effect of over 55% in size; also: potency is read from the fitted curve at half-maximal effect)
# Summary of the method: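 Luminescent ATP readout (Cell Titer Glo, 30 min RT), normalised to DMSO and tetra n-octyl ammonium bromide controls. Cells were ME-180 AP-1-bla in 0.5% dialyzed FBS Opti-MEM, with a 5 h, 37 °C compound exposure.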
# [8] = qHTS assay to identify small molecule antagonists of the retinoid acid receptor (RAR) signaling pathway - cell viability counter screen (AID 1159551); also: nearly all actives have a fitted effect of over 35% in size; also: potency is read from the fitted curve at half-maximal effect
# Summary of the method: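 Seed C3RL4 cells; next day add compound, then retinol to 1 uM final; incubate 6 h at 37 C; add CellTiter-Glo; read luminescence after 30 min at RT.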
# [9] = qHTS assay to identify small molecule antagonists of the retinoic acid receptor (RAR) signaling pathway (AID 1159552; also: nearly all actives have a fitted effect of over 50% in size; also: potency is read from the fitted curve at half-maximal effect)
# Summary of the method: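 C3RL4 RARE-luc cells, overnight plating; retinol 1 uM final added right after compound; 6 hr 37 C; luciferase read at 30 min RT.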
# [10] = qHTS assay to identify small molecule agonists of the retinoic acid receptor (RAR) signaling pathway (AID 1159553)
# Summary of the method: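 Activation of retinol signaling was monitored via a RARE luciferase reporter in C3RL4 cells. After 6 hr compound treatment at 37 C, detection reagent was added for 30 min at room temperature before luminescence reading.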
# [11] = qHTS assay to identify small molecule agonists of the vitamin D receptor (VDR) signaling pathway - cell viability counter screen (AID 743224); also: nearly all actives have a fitted effect of over 50% in size; also: potency is read from the fitted curve at half-maximal effect
# Summary of the method: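 Here cell health was gauged by luminescent ATP detection (CellTiter-Glo, 30 min RT) in VDR-bla cells that had been incubated with test compounds for 16 h at 37C and 5% CO2.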
# [12] = qHTS assay to identify small molecule antagonists of the vitamin D receptor (VDR) signaling pathway - cell viability counter screen (AID 743225); also: nearly all actives have a fitted effect of over 50% in size
# Summary of the method: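 Parallel cytotoxicity test: VDR-UAS-bla HEK 293T, 3 nM (final) 1-alpha,25-dihydroxyvitamin D3 with test compound, 16 h, 37C. Endpoint is CellTiter-Glo luminescence in the same wells.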
# [13] = molecular target: Retinoic acid receptor RXR-alpha (Homo sapiens) (UniProt P19793); experiment: qHTS assay to identify small molecule agonists of the RXR signaling pathway (AID 1159527; calls by dose curve; also: nearly all actives have a fitted effect of over 35% in size; also: potency is read from the fitted curve at half-maximal effect)
# Chain of Retinoic acid receptor RXR-alpha (Homo sapiens) (P19793 whole entry, looked up): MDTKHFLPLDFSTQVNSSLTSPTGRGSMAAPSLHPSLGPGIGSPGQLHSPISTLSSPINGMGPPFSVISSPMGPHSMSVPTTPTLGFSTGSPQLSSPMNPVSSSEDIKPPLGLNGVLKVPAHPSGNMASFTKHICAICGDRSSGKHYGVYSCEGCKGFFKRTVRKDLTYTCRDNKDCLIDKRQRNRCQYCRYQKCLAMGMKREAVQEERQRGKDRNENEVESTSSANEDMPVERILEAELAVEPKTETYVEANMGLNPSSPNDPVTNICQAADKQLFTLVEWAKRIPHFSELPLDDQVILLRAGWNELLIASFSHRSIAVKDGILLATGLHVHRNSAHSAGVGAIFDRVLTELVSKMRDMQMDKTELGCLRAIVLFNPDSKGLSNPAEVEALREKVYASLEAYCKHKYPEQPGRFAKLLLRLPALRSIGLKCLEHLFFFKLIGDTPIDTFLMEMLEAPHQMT
# Summary of the method: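 16 hr incubation of compound-treated RXR-alpha-UAS-bla HEK 293T cells (2% charcoal-stripped FBS, 37 C) preceded a 2 hr room-temperature LiveBLAzer FRET substrate step and blue/green fluorescence measurement.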
# [14] = qHTS assay to identify small molecule agonists of the RXR signaling pathway - cell viability counter screen (AID 1159529); also: nearly all actives have a fitted effect of over 50% in size; also: potency is read from the fitted curve at half-maximal effect
# Summary of the method: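 In this parallel viability measure, GeneBLAzer RXR-alpha HEK 293T cells (2% charcoal-stripped FBS) were given a 5 hr preincubation, treated with compounds 16 hr at 37 C, and read by CellTiter-Glo luminescence.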
# [15] = qHTS assay to identify small molecule agonists of the AP-1 signaling pathway (AID 1159526; calls by dose curve)
# [16] = qHTS assay to identify small molecule antagonists of the estrogen related receptor (ERR) signaling pathway - cell viability counter screen (AID 1224818);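 also: series mostly up to about 46 µM; viability measured after 17.5 h of compound exposure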
# Summary of the method: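 In the same ERR cell assay, compound-treated wells (17.5 h, 37 C) were multiplexed with a fluorogenic viability reagent, CellTiter-Fluor, read after 30 min to flag cytotoxic substances.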
# [17] = qHTS assay to identify small molecule antagonists of the estrogen related receptor signaling pathway with the pleiotropic PPARgamma coactivator (PGC) cell viability counter screen (AID 1224822; also: series mostly up to about 46 µM)
# Summary of the method: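 Compounds in DMSO, with positive and negative controls, were applied to PGC/ERR cells (2,000/well) and left 17.5 h at 37 C before CellTiter-Fluor detection.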
SMILES,outcome [1],outcome [2],outcome [3],Potency [4],Potency [5],Potency [6],Potency [7],Potency [8],Potency [9],Potency [10],Potency [11],outcome [12],Potency [13],Potency [14],outcome [15],outcome [16],outcome [17]
CCOP(=S)(Oc1cnc(C(C)(C)C)nc1)OC(C)C (stereo not given),inactive,inactive,inactive,inactive,inactive,inactive,inactive,inactive,inactive,inactive,,,,,,,
O=C1OC(c2ccc(O)c(S(=O)(=O)O)c2)(c2ccc(O)c(S(=O)(=O)O)c2)c2c(Br)c(Br)c(Br)c(Br)c21,inactive,inactive,inactive,inactive,inactive,inactive,inactive,inactive,inactive,,inactive,inactive,inactive,inactive,,,
C=CC1CC=CCC1 (stereo not given),inactive,inactive,inactive,inactive,inactive,,inactive,inactive,inactive,inactive,inactive,,inactive,inactive,inactive,,
C#C[C@]1(O)C=C[C@H]2[C@@H]3CCC4=CC(=O)CC[C@@H]4[C@H]3CC[C@@]21CC,inactive,inactive,inactive,inactive,inactive,,inactive,inactive,11.9 µM (active),inactive,inactive,inactive,inactive,inactive,inactive,,
COc1cccc2c1cc([N+](=O)[O-])c1c(C(=O)O)cc3c(c12)OCO3,inactive,inactive,inactive,inactive,43.3 µM (active),15.4 µM (active),inactive,,,,15.5 µM (active),,,17.4 µM (active),,,
Cc1cnc[nH]1,inactive,inactive,inactive,inactive,inactive,,inactive,inactive,inactive,inactive,inactive,inactive,inactive,inactive,inactive,,
BrCCCCCCBr,inactive,inactive,inactive,inactive,inactive,inactive,inactive,inactive,inactive,inactive,,inactive,,inactive,,,
CN1CCC(N(Cc2ccccc2)c2ccccc2)CC1,inactive,inactive,inactive,inactive,inactive,inactive,inactive,inactive,,,inactive,inactive,inactive,,,,
CNNC,inactive,inactive,inactive,inactive,inactive,inactive,inactive,inactive,inactive,inactive,inactive,,,inactive,,,
CN1CCC(O)(c2ccc(F)cc2)C(C(=O)c2ccc(F)cc2)C1 (stereo not given),inactive,inactive,inactive,inactive,inactive,inactive,inactive,inactive,,,inactive,inactive,,,inactive,,
CCCCc1ccc(O)cc1,inactive,inactive,inactive,inactive,inactive,inactive,inactive,inactive,inactive,inactive,inactive,inactive,inactive,inactive,,,
CC1CN1P(=O)(N1CC1C)N1CC1C (stereo not given),inactive,inactive,inactive,inactive,inactive,inactive,inactive,inactive,,,inactive,,,inactive,,,
ClCCCN1CCN(c2cccc(Cl)c2)CC1,inactive,inactive,inactive,inactive,inactive,inactive,inactive,inactive,inactive,inactive,inactive,,inactive,inactive,,,
CCC(=O)C(CCN(C)C)(c1ccccc1)c1ccccc1,inactive,inactive,inactive,inactive,inactive,inactive,inactive,inactive,,inactive,inactive,inactive,,inactive,,,
O=C1OC(CCN2CCCCC2)OC1(c1ccccc1)c1ccccc1 (stereo not given),inactive,inactive,inactive,inactive,inactive,inactive,inactive,inactive,26.6 µM (active),,inactive,inactive,inactive,inactive,,,
Nc1cc(Cl)ccc1O,inactive,inactive,inactive,inactive,inactive,inactive,inactive,inactive,,,inactive,inactive,,,,,
O=C(O)C(Br)CBr (stereo not given),inactive,inactive,inactive,inactive,inactive,inactive,inactive,inactive,,,inactive,inactive,9.94 µM (active),inactive,,,

SMILES,outcome [1],outcome [2],outcome [3],Potency [4],Potency [5],Potency [6],Potency [7],Potency [8],Potency [9],Potency [10],Potency [11],outcome [12],Potency [13],Potency [14],outcome [15],outcome [16],outcome [17]
CCN(CC)C(C)C(=O)c1ccccc1 (stereo not given),inactive,inactive,inactive,inactive,inactive,,inactive,inactive,inactive,inactive,inactive,,inactive,inactive,inactive,,
CC(C=O)Cc1ccc2c(c1)OCO2 (stereo not given),inactive,inactive,inactive,inactive,inactive,inactive,inactive,inactive,inactive,inactive,inactive,inactive,inactive,,,,
CC(C)CP(=S)(S)CC(C)C,inactive,inactive,inactive,inactive,inactive,24.3 µM (active),inactive,inactive,inactive,inactive,,inactive,,inactive,,,
CC(CCc1ccccc1)NC(C)C(O)c1ccc(O)cc1 (stereo not given),inactive,inactive,inactive,inactive,inactive,inactive,inactive,inactive,,,,inactive,,inactive,,inactive,inactive
N#CC(CCc1ccc(Cl)cc1)(Cn1cncn1)c1ccccc1 (stereo not given),inactive,inactive,inactive,inactive,54.5 µM (active),27.3 µM (active),54.9 µM (active),,61.1 µM (active),,inactive,,,24.5 µM (active),,,
CCCSP(=S)(OCC)Oc1ccc(Cl)cc1Cl (stereo not given),inactive,inactive,inactive,inactive,inactive,inactive,inactive,inactive,inactive,inactive,,inactive,,,,,
CCCCOC(=O)[C@@H](C)Oc1ccc(Oc2ccc(C#N)cc2F)cc1,inactive,inactive,inactive,inactive,inactive,inactive,inactive,inactive,,,inactive,inactive,,inactive,,,
COc1cccc(C(=O)NN(C(=O)c2cc(C)cc(C)c2)C(C)(C)C)c1C,inactive,inactive,inactive,inactive,inactive,,inactive,inactive,inactive,inactive,inactive,,inactive,inactive,inactive,,
ClCC(Cl)(Cl)Cl,inactive,inactive,inactive,inactive,inactive,,inactive,inactive,inactive,inactive,inactive,inactive,inactive,inactive,inactive,,
CC(CC(C#N)(c1ccccc1)c1ccccc1)N(C)C (stereo not given),inactive,inactive,inactive,inactive,inactive,inactive,inactive,inactive,,,inactive,inactive,inactive,inactive,,,
C=CCC1=C(C)[C@@H](OC(=O)[C@@H]2[C@@H](C=C(C)C)C2(C)C)CC1=O,inactive,inactive,inactive,inactive,54.5 µM (active),27.3 µM (active),49 µM (active),54.5 µM (active),27.3 µM (active),,38.9 µM (active),,,,,,
CCN(CC)c1nc(C)cc(OP(=S)(OC)OC)n1,inactive,inactive,inactive,inactive,inactive,inactive,inactive,inactive,inactive,inactive,,inactive,inactive,inactive,,,
COC(=O)C1=CCCN(C)C1,inactive,inactive,inactive,inactive,inactive,inactive,inactive,inactive,,,inactive,inactive,inactive,inactive,,inactive,inactive
COC(=O)c1ccccc1S(=O)(=O)NC(=O)N(C)c1nc(C)nc(OC)n1,inactive,inactive,inactive,inactive,inactive,,inactive,inactive,inactive,inactive,inactive,inactive,inactive,inactive,inactive,,
CC(C)[N+](=O)[O-],inactive,inactive,inactive,inactive,inactive,,inactive,inactive,inactive,inactive,inactive,inactive,,,inactive,,
CC(N)=S,inactive,,inactive,inactive,inactive,inactive,inactive,inactive,,,inactive,,inactive,inactive,inactive,,
CCCCc1c(C)nc(NCC)[nH]c1=O,inactive,inactive,inactive,inactive,inactive,,inactive,inactive,,,inactive,inactive,inactive,inactive,inactive,,
